Out of some 5,500 compounds screened, about 2,000 (36%) were called active. Inconclusive results (about 18%) are left out. The list shows a part of the results. Unmarked numbers belong to inactive results. No stated cut-off is given here; in the data, active means normalized growth mostly below about 0.91 (no sharp cut-off); inconclusive means no clear call, values can overlap the other calls; inactive means mostly above about 0.92.
Assay: chemical genetic growth profiling, strain panel (AID 1159580);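 further: tested at 20 µM; growth read once vehicle control cultures reached saturation at 30 °C; 1 = growth at the plate median or of vehicle wells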
Settings: S. cerevisiae deletion strains, growth OD

`CC(CC(O)C1OC1(C)C)[C@@H]1CCC2(C)C3=CCC4C(C)(C)C(=O)CCC4(C)C3CC[C@@]12C` (some centres not stated) showed a normalized growth (locus YAL021C, strain ccr4, stronger effect = lower value) of 0.986, a normalized growth (locus YAL026C, strain drs2, stronger effect = lower value) of 0.997 and a normalized growth (locus YAL030W, strain snc1, stronger effect = lower value) of 1. The normalized growth (locus YBL061C, strain skt5, stronger effect = lower value) was 1.02, the normalized growth (locus YBR009C, strain hhf1, stronger effect = lower value) was 0.979 and the normalized growth (locus YBR021W, strain FUR4, stronger effect = lower value) was 0.993. The normalized growth (locus YBR023C, strain chs3, stronger effect = lower value) was 1.01, the normalized growth (locus YBR171W, strain sec66, stronger effect = lower value) was 0.999 and the normalized growth (locus YBR229C, strain ROT2, stronger effect = lower value) was 1.03. It also gave a normalized growth (locus YBR231C, strain swc5, stronger effect = lower value) of 1.04, a normalized growth (locus YBR279W, strain paf1, stronger effect = lower value) of 0.999 and a normalized growth (locus YCL011C, strain gbp2, stronger effect = lower value) of 1.01. It also gave a normalized growth (locus YCL016C, strain dcc1, stronger effect = lower value) of 0.994, a normalized growth (locus YCL029C, strain bik1, stronger effect = lower value) of 1.03 and a normalized growth (locus YCL061C, strain MRC1, stronger effect = lower value) of 0.994. The normalized growth (locus YCL069W, strain vba3, stronger effect = lower value) was 0.995, the normalized growth (locus YCR088W, strain abp1, stronger effect = lower value) was 1.01 and the normalized growth (locus YDL005C, strain med2, stronger effect = lower value) was 1.01. It also gave a normalized growth (locus YDL035C, strain GPR1, stronger effect = lower value) of 0.952, a normalized growth (locus YDL040C, strain nat1, stronger effect = lower value) of 1 and a normalized growth (locus YDL074C, strain BRE1, stronger effect = lower value) of 1.02. For the same compound, the normalized growth (locus YDL101C, strain DUN1, stronger effect = lower value) was 1.04, the normalized growth (locus YDL134C, strain PPH21, stronger effect = lower value) was 1.03 and the normalized growth (locus YDL185W, strain tfp1, stronger effect = lower value) was 1.03. It also gave a normalized growth (locus YDL192W, strain arf1, stronger effect = lower value) of 1.03, a normalized growth (locus YDR001C, strain nth1, stronger effect = lower value) of 0.984 and a normalized growth (locus YDR069C, strain doa4, stronger effect = lower value) of 1. The normalized growth (locus YDR101C, strain arx1, stronger effect = lower value) was 1.02, the normalized growth (locus YDR137W, strain rgp1, stronger effect = lower value) was 0.831 (active) and the normalized growth (locus YDR159W, strain sac3, stronger effect = lower value) was 1.01. For the same compound, the normalized growth (locus YDR162C, strain NBP2, stronger effect = lower value) was 1.04, the normalized growth (locus YDR195W, strain ref2) was 0.971 and the normalized growth (locus YDR297W, strain sur2, stronger effect = lower value) was 1. It also gave a normalized growth (locus YDR318W, strain mcm21, stronger effect = lower value) of 1.04, a normalized growth (locus YDR334W, strain swr1, stronger effect = lower value) of 0.997 and a normalized growth (locus YDR335W, strain msn5, stronger effect = lower value) of 0.993. For the same compound, the normalized growth (locus YDR388W, stronger effect = lower value) was 1.03, the normalized growth (locus YDR392W, strain spt3, stronger effect = lower value) was 1.02 and the normalized growth (locus YDR502C, strain sam2, stronger effect = lower value) was 1.03. It also gave a normalized growth (locus YEL003W, strain gim4, stronger effect = lower value) of 1.01, a normalized growth (locus YEL037C, strain rad23, stronger effect = lower value) of 1 and a normalized growth (locus YEL061C, strain CIN8 (second series), stronger effect = lower value) of 1. The normalized growth (locus YER015W, strain faa2, stronger effect = lower value) was 1, the normalized growth (locus YER016W, strain bim1, stronger effect = lower value) was 1 and the normalized growth (locus YER110C, stronger effect = lower value) was 1.03. The normalized growth (locus YER111C, strain swi4, stronger effect = lower value) was 1.02, the normalized growth (locus YER155C, strain BEM2 (second series), stronger effect = lower value) was 1.04 and the normalized growth (locus YER155C, strain BEM2, stronger effect = lower value) was 1.04. It also gave a normalized growth (locus YER167W, strain BCK2, stronger effect = lower value) of 1.05, a normalized growth (locus YFR010W, strain ubp6, stronger effect = lower value) of 0.997 and a normalized growth (locus YGL078C, strain dbp3, stronger effect = lower value) of 1.01. It also gave a normalized growth (locus YGL086W, strain mad1, stronger effect = lower value) of 1.05, a normalized growth (locus YGL167C, strain pmr1, stronger effect = lower value) of 0.999 and a normalized growth (locus YGL173C, strain kem1, stronger effect = lower value) of 1. The normalized growth (locus YGL227W, strain vid30, stronger effect = lower value) was 0.998, the normalized growth (locus YGL240W, strain doc1, stronger effect = lower value) was 1.02 and the normalized growth (locus YGL248W, strain PDE1, stronger effect = lower value) was 1.03. It also gave a normalized growth (locus YGL253W, strain hxk2, stronger effect = lower value) of 0.994, a normalized growth (locus YGR135W, strain pre9, stronger effect = lower value) of 1.04 and a normalized growth (locus YGR229C, strain SMI1, stronger effect = lower value) of 1.08. It also gave a normalized growth (locus YGR252W, strain gcn5, stronger effect = lower value) of 1.17, a normalized growth (locus YHR013C, strain ard1, stronger effect = lower value) of 1.03 and a normalized growth (locus YHR027C, strain rpn1, stronger effect = lower value) of 1. It also gave a normalized growth (locus YHR030C, strain SLT2, stronger effect = lower value) of 1.03, a normalized growth (locus YHR079C, strain IRE1 (second series), stronger effect = lower value) of 1.03 and a normalized growth (locus YHR094C, strain hxt1, stronger effect = lower value) of 1.04. The normalized growth (locus YHR129C, strain ARP1, stronger effect = lower value) was 1.04, the normalized growth (locus YHR142W, strain chs7, stronger effect = lower value) was 1 and the normalized growth (locus YHR200W, strain rpn10, stronger effect = lower value) was 1.03. For the same compound, the normalized growth (locus YIL066C, strain RNR3, stronger effect = lower value) was 1.01, the normalized growth (locus YIL073C, strain SPO22, stronger effect = lower value) was 1.1 and the normalized growth (locus YIL125W, strain kgd1, stronger effect = lower value) was 1.03. For the same compound, the normalized growth (locus YIR030C, strain dcg1, stronger effect = lower value) was 1.03, the normalized growth (locus YJL092W, strain hpr5, stronger effect = lower value) was 1 and the normalized growth (locus YJL095W, strain BCK1 (second series), stronger effect = lower value) was 1. It also gave a normalized growth (locus YJL095W, strain BCK1, stronger effect = lower value) of 1.05, a normalized growth (locus YJL115W, strain asf1, stronger effect = lower value) of 0.992 and a normalized growth (locus YJL129C, strain trk1, stronger effect = lower value) of 0.993. For the same compound, the normalized growth (locus YJL134W, strain LCB3, stronger effect = lower value) was 1.04, the normalized growth (locus YJL154C, strain vps35, stronger effect = lower value) was 1 and the normalized growth (locus YJL164C, strain tpk1, stronger effect = lower value) was 0.966. The normalized growth (locus YJL166W, strain qcr8, stronger effect = lower value) was 0.988, the normalized growth (locus YJL168C, strain set2, stronger effect = lower value) was 1.04 and the normalized growth (locus YJL187C, strain SWE1 (second series), stronger effect = lower value) was 1.03. For the same compound, the normalized growth (locus YJL187C, strain SWE1, stronger effect = lower value) was 0.995, the normalized growth (locus YKL068W, stronger effect = lower value) was 1.01 and the normalized growth (locus YKL160W, strain elf1, stronger effect = lower value) was 0.993. For the same compound, the normalized growth (locus YKR001C, strain vps1, stronger effect = lower value) was 1.07, the normalized growth (locus YKR026C, strain gcn3, stronger effect = lower value) was 1.01 and the normalized growth (locus YKR091W, strain srl3, stronger effect = lower value) was 0.996. For the same compound, the normalized growth (locus YLL001W, strain dnm1, stronger effect = lower value) was 0.949, the normalized growth (locus YLL026W, stronger effect = lower value) was 0.998 and the normalized growth (locus YLL041C, strain sdh2, stronger effect = lower value) was 0.998. For the same compound, the normalized growth (locus YLR027C, strain aat2, stronger effect = lower value) was 0.993, the normalized growth (locus YLR039C, strain RIC1, stronger effect = lower value) was 1.09 and the normalized growth (locus YLR058C, strain SHM2, stronger effect = lower value) was 1.04. The normalized growth (locus YLR102C, strain apc9, stronger effect = lower value) was 1.04, the normalized growth (locus YLR221C, strain rsa3, stronger effect = lower value) was 1.03 and the normalized growth (locus YLR258W, strain gsy2, stronger effect = lower value) was 1.01. For the same compound, the normalized growth (locus YLR262C, strain YPT6 (second series), stronger effect = lower value) was 0.768 (active), the normalized growth (locus YLR262C, strain YPT6, stronger effect = lower value) was 1.02 and the normalized growth (locus YLR268W, strain sec22, stronger effect = lower value) was 1.04. It also gave a normalized growth (locus YLR320W, strain mms22, stronger effect = lower value) of 1.03, a normalized growth (locus YLR330W, strain CHS5, stronger effect = lower value) of 1.04 and a normalized growth (locus YLR342W, strain FKS1, stronger effect = lower value) of 1.02. It also gave a normalized growth (locus YLR357W, strain rsc2, stronger effect = lower value) of 1.02, a normalized growth (locus YLR370C, strain arc18, stronger effect = lower value) of 1.01 and a normalized growth (locus YLR371W, strain rom2, stronger effect = lower value) of 1.04. The normalized growth (locus YLR384C, strain iki3, stronger effect = lower value) was 1, the normalized growth (locus YLR418C, strain cdc73, stronger effect = lower value) was 1.09 and the normalized growth (locus YML016C, strain PPZ1, stronger effect = lower value) was 1.05. It also gave a normalized growth (locus YML032C, strain rad52, stronger effect = lower value) of 1.04, a normalized growth (locus YML120C, strain ndi1, stronger effect = lower value) of 0.995 and a normalized growth (locus YML124C, strain tub3, stronger effect = lower value) of 1.03. It also gave a normalized growth (locus YMR058W, strain fet3, stronger effect = lower value) of 1.01, a normalized growth (locus YMR078C, strain ctf18, stronger effect = lower value) of 1.05 and a normalized growth (locus YMR125W, strain sto1, stronger effect = lower value) of 1. The normalized growth (locus YMR129W, stronger effect = lower value) was 1, the normalized growth (locus YMR205C, strain PFK2, stronger effect = lower value) was 0.943 and the normalized growth (locus YMR223W, strain ubp8, stronger effect = lower value) was 1.03. For the same compound, the normalized growth (locus YMR231W, strain pep5, stronger effect = lower value) was 0.98, the normalized growth (locus YMR307W, strain GAS1, stronger effect = lower value) was 1.07 and the normalized growth (locus YNL067W, strain RPL9B, stronger effect = lower value) was 1.03. For the same compound, the normalized growth (locus YNL071W, strain lat1, stronger effect = lower value) was 0.996, the normalized growth (locus YNL153C, strain GIM3, stronger effect = lower value) was 1.01 and the normalized growth (locus YNL209W, strain ssb2, stronger effect = lower value) was 1. The normalized growth (locus YNL233W, strain BNI4, stronger effect = lower value) was 1.03, the normalized growth (locus YNL248C, strain rpa49, stronger effect = lower value) was 0.959 and the normalized growth (locus YNL250W, strain rad50, stronger effect = lower value) was 1.04. The normalized growth (locus YNL271C, strain bni1, stronger effect = lower value) was 1.03, the normalized growth (locus YNL298W, strain CLA4, stronger effect = lower value) was 1.02 and the normalized growth (locus YNL307C, strain MCK1, stronger effect = lower value) was 1.03. It also gave a normalized growth (locus YNL322C, strain KRE1 (second series), stronger effect = lower value) of 0.989, a normalized growth (locus YNR049C, strain mso1, stronger effect = lower value) of 0.995 and a normalized growth (locus YNR052C, strain pop2, stronger effect = lower value) of 1.04. The normalized growth (locus YOL006C, strain TOP1, stronger effect = lower value) was 1.09, the normalized growth (locus YOL012C, strain htz1) was 1.47 and the normalized growth (locus YOL147C, strain pex11, stronger effect = lower value) was 1.05. It also gave a normalized growth (locus YOR001W, strain rrp6, stronger effect = lower value) of 0.983, a normalized growth (locus YOR061W, strain CKA2, stronger effect = lower value) of 1.03 and a normalized growth (locus YOR069W, strain VPS5, stronger effect = lower value) of 1.03. For the same compound, the normalized growth (locus YOR070C, strain gyp1, stronger effect = lower value) was 1.02, the normalized growth (locus YOR080W, strain dia2, stronger effect = lower value) was 1.01 and the normalized growth (locus YOR083W, strain WHI5, stronger effect = lower value) was 0.994. It also gave a normalized growth (locus YOR106W, strain vam3, stronger effect = lower value) of 0.982, a normalized growth (locus YOR136W, strain idh2, stronger effect = lower value) of 1.03 and a normalized growth (locus YOR144C, strain elg1, stronger effect = lower value) of 1.04. It also gave a normalized growth (locus YOR184W, strain ser1, stronger effect = lower value) of 0.955, a normalized growth (locus YOR265W, strain rbl2, stronger effect = lower value) of 0.999 and a normalized growth (locus YOR270C, strain vph1, stronger effect = lower value) of 0.877. For the same compound, the normalized growth (locus YOR290C, strain snf2, stronger effect = lower value) was 0.946, the normalized growth (locus YOR316C, strain cot1, stronger effect = lower value) was 1.02 and the normalized growth (locus YPL051W, strain arl3, stronger effect = lower value) was 1.03. For the same compound, the normalized growth (locus YPL078C, strain atp4, stronger effect = lower value) was 0.966, the normalized growth (locus YPL106C, strain sse1, stronger effect = lower value) was 1.1 and the normalized growth (locus YPL240C, strain hsp82, stronger effect = lower value) was 1.01. The normalized growth (locus YPL241C, strain CIN2, stronger effect = lower value) was 1.05, the normalized growth (locus YPR119W, strain clb2, stronger effect = lower value) was 1.04 and the normalized growth (locus YPR141C, strain kar3, stronger effect = lower value) was 1.05. For the same compound, the normalized growth (locus YPR163C, strain tif3, stronger effect = lower value) was 1.04, the normalized growth (locus YPR167C, strain met16, stronger effect = lower value) was 1.03 and the normalized growth (strain wtn01, stronger effect = lower value) was 1.02.
